Compound activity deposited in PubChem BioAssay by National Center for Advancing Translational Sciences (NCATS).
Hits are enriched below; roughly 7.9% of the tested compounds scored in any of these assays.
HT1080 IDH1KD tx – qHTS for induction of synthetic lethality in tumor cells producing 2HG: qHTS for the HT-1080-IDH1KD cell line; HT-1080 IDH1 knockdown viability, ATP luminescence, 48 h; Potency, µM (titrated, usually from 46.1 µM), for the others: at the top dose activity, negative = toxicity, usual class: cytotoxic; actives 2% (n = 360,000);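 further: 0% = DMSO wells and -100% = cell-free medium wells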
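Cytotoxicity counter-line: IDH1KD HT-1080, 48 h, CellTiter-Glo. Curves classed by r2, magnitude and activity.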
SW480 rereplic – A quantitative high throughput screen for small molecules that induce DNA re-replication in SW480 colon adenocarcinoma cells; SW480 DNA re-replication, Hoechst DNA content imaging, 48 h; actives 1.8% (n = 340,000); AID 624297, 2012; Potency, µM (titrated, usually from 46.1 µM), without a hit: top-dose re-replication activation, most hits filed as activators; further: % of control where 0% means no effect; nearly all actives have a fitted effect of over 55% in size
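Compounds, transferred as 23 nL by pin tool, were incubated with cells for 48 hr; DNA content per nucleus was then quantified by Hoechst staining and fluorescence plate imaging.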
KB-3-1 cytotox – qHTS assay for MDR1-selective chemotherapeutics: Primary screen using the parental adenocarcinoma cell KB-3-1 | KB-3-1 viability, CellTiter-Glo ATP luminescence, 72 h | Potency, µM (series often up to 46.1 µM), usual class: cytotoxic | actives 1.4% (n = 400,000); further: on the % scale 0 is the no-effect control and ±100 the full control effect; nearly all actives have a fitted effect of over 60% in size
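Cells are dispensed, compounds pinned in, plates held at 37 °C for 72 h, then CellTiter-Glo is added and luminescence read after 10 minutes. Cell line: parental KB-3-1 in phenol-red-free DMEM, 10% FBS.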
KB-V1 cytotox – qHTS assay for MDR1-selective chemotherapeutics: Primary screen using the drug-selected MDR subline cells KB-V1; Potency, µM (top dose mostly 46.1 µM), usual class: cytotoxic; KB-V1 MDR cells viability, CellTiter-Glo, 72 h; AID 1347076, 2019; actives 3.4% (n = 400,000); further: on the % scale 0 is the no-effect control and ±100 the full control effect; nearly all actives have a fitted effect of over 60% in size
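Cytotoxicity toward P-gp-expressing KB-V1 cells was determined as loss of CellTiter-Glo luminescence after 72 h at 37 degrees C. Compounds were tested in quantitative HTS format across a concentration range, with curves fitted to normalized data.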
HT1080-NT tox – qHTS for induction of synthetic lethality in tumor cells producing 2HG: qHTS for the HT-1080-NT fibrosarcoma cell line; HT-1080-NT fibrosarcoma viability, CellTiter-Glo ATP luminescence, 48 h; Potency, µM (top dose mostly 46.1 µM), inactives show at the highest dose activity, negative = less viability, hits mostly cytotoxic; actives 1.6% (n = 360,000); AID 686970, 2013;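 further: NT is the 2HG producing partner of a matched IDH1 knockdown line; 0% = DMSO-treated cells and -100% = media-only wells without cells; nearly all actives have a fitted effect of over 55% in size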
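Toxicity toward the 2HG-producing NT line was scored as %Activity, normalised to DMSO and no-cell wells, from CellTiter-Glo luminescence after 48 hours' treatment.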
MCF10A rerep – A quantitative high throughput screen for small molecules that induce DNA re-replication in MCF 10a normal breast cells. MCF 10A DNA re-replication, Hoechst nuclear intensity, 48 h. Potency, µM (doses to about 46.1 µM), for inactives: top-dose activity, positive = re-replication, hits mostly activators. actives 2.9% (n = 350,000); further: % of control where 0% means no effect; nearly all actives have a fitted effect of over 50% in size
* = called active by the depositor; i = inactive; ? = inconclusive; · = no result given; [ ] = dose if it differs, or a comment. The call rests on the fitted dose curve; in most records, active means well fitted curve in the direction sought with a large enough effect; inconclusive means small, poorly fitted or top-dose-only effect, or another doubt; inactive means no such curve, though single readings can be large; an effect the other way counts as inactive or inconclusive. Potency means the concentration at half of the fitted maximal effect.

SMILES | HT1080 IDH1KD tx | SW480 rereplic | KB-3-1 cytotox | KB-V1 cytotox | HT1080-NT tox | MCF10A rerep
Cc1nn2c(-c3cccc(NC(=O)CSc4nc5ccccc5o4)c3)nnc2c2ccccc12 | -23% | -7% | i | ? | -23% | 10µM*
Cn1c(=O)[nH]c(=O)c2c1nc(N1CCCC1)n2CCCSc1nnnn1-c1ccccc1 | 0% | 9% | i | 6.5µM* | -2% | ?
COc1ccc(CCN(C)C(=S)NC(=O)c2ccc(F)cc2Cl)cc1OC | -1% | -10% | i | 15µM* | 4% | -6%
Cc1ccc(S(=O)(=O)Nc2ccc3c(c2)nc2n3CCN(Cc3ccccc3)C2)cc1 | -22% | 1% | i | 16µM* | -14% | -1%
Nc1ccc(C=O)cc1 | · | · | i | i | · | ·
COc1ccc(-n2nc(C(=O)N(C)c3cc(Cl)ccc3OC)c3c4ccccc4n(C)c3c2=O)cc1 | · | · | i | i | · | ·
Oc1cc2c(cc1O)C(c1ccccc1)CNCC2 (stereo not given) | -23% | 12% | i | i | -30% | -17%
CCOC(=O)c1c(C)[nH]c(C)c1S(=O)(=O)N1CCCC(C(=O)Nc2ccc(OC)c(OC)c2)C1 (stereo not given) | · | · | i | i | · | ·
CC1(c2ccccc2)CC(C)(C)N(C(=O)c2ccccc2Cl)c2ccccc21 (stereo not given) | · | · | i | i | · | ·
O=C(O)CCn1cc(/C=C2\SC(=S)NC2=O)c(-c2ccccc2)n1 | 11% | 6% | i | i | 9% | 2%
CCOc1ccc(N(CC(=O)Nc2ccccc2OC)S(=O)(=O)c2ccccc2)cc1 | 1.6µM* | 2.3µM* | 4.6µM* | 1µM* | 2.1µM* | ?
COc1ccc2c(c1)N(C[C@@H](C)CN(C)C)c1ccccc1S2 | · | -5%[20.6 µM] | · | · | · | 3%[20.6 µM]
COc1ccc(-c2noc(-c3nnn(-c4ccc(C)cc4C)c3C)n2)cc1 | · | · | i | i | · | ·
O=C(c1ccco1)N1CCN(c2ncnc3scc(-c4ccc(F)cc4)c23)CC1 | ? | 4% | i | i | ? | ?
O=C(Nc1cccc(Cl)c1)Nc1sccc1-c1nc2ccccc2s1 | -21% | 18µM* | i | ? | -20% | 16µM*
Oc1c(CNc2ccccc2)cc(COCc2ccccc2)c2cccnc12 | · | 0.46µM* | i | i | · | 8%
Cc1ccc(-n2c(=O)c3c4c(sc3n(CC(=O)Nc3cccc(Cl)c3)c2=O)CCCCC4)cc1C | · | · | i | i | · | ·
CC(C)OCCCn1c(SCC(=O)Nc2ccc(F)cc2)nc2c(sc3ccccc32)c1=O | · | · | i | i | · | ·
O=C1c2ccccc2NC(c2ccc(Br)s2)N1O (stereo not given) | ? | 23% | ? | ? | ? | 23µM*
O=C(CSc1nc(-c2cccs2)cc(C(F)(F)F)n1)Nc1cc(OCC(F)(F)C(F)F)cc([N+](=O)[O-])c1 | ? | ? | ? | 16µM* | ? | ?
O=C(C1CC(=O)N(C2CCCC2)C1)N1CCC(Cc2ccccc2)CC1 (stereo not given) | -9% | 5% | i | 13µM* | -17% | 0%
CCOC(=O)c1cc(-c2ccc(C)cc2)n(CCC(=O)N2CCN(c3ccccn3)CC2)c1C | 4% | 4% | ? | 1.2µM* | 4% | ?
Cc1ccc(C(=O)N2CCN(c3ncccn3)CC2)cc1 | 10% | -6% | i | i | 17% | 9%
CCC(=O)N1CCc2cc(S(=O)(=O)CCC(=O)NCCc3ccccc3)ccc21 | 1% | -1% | i | i | -12% | 24%
O=C(NC1CCCC1)c1ccc2nc(-c3ccco3)c(-c3ccco3)nc2c1 | -17% | ? | ? | i | -21% | ?
SMILES | HT1080 IDH1KD tx | SW480 rereplic | KB-3-1 cytotox | KB-V1 cytotox | HT1080-NT tox | MCF10A rerep
CCN(CC)S(=O)(=O)c1cc(C(=O)NC2CCCCC2)ccc1C | -2% | -2% | i | 13µM* | 0% | 15%
OC(COC1CCCCC1)CN1CCN(c2ccccc2)CC1 (stereo not given) | 0% | -12% | i | ? | 4% | 4%
Clc1ccc2nc(-c3ccc(Br)s3)cn2c1 | -1% | 8% | i | 18µM* | ? | 11%
O=C(NC1CCCC1)C(c1ccc(F)cc1)N(Cc1ccc(Cl)cc1)C(=O)CCl (stereo not given) | -13% | 1% | ? | 16µM* | -1% | 11%
NC(=O)C1CCN(CCS(=O)(=O)c2ccc(Cl)cc2)CC1 | -9% | 18µM* | i | i | -1% | ?
COc1cccc(-c2cnc3c(NC=O)cc(-c4cccc(NC(C)=O)c4)cn23)c1 | ? | · | i | ? | ? | ·
CCOc1ccc(NC(=O)c2oc3ccccc3c2NC(=O)c2cc3ccccc3o2)cc1 | · | · | i | i | · | ·
O=C(CN1CCC(n2nnc3cc(F)ccc32)CC1)NC1CCCCC1 | 3% | 0% | i | 21µM* | 1% | 16%
Cc1cccc(/C=C2/S/C(=N/N=C3\CC4CCC3(C)C4(C)C)NC2=O)c1 (stereo not given) | -2%[9.24 µM] | 13% | ? | 21µM* | -3% | ?
Cc1ccc(Cn2nc(C)c(NC(=O)CCCn3nc(C)c([N+](=O)[O-])c3C)c2C)cc1 | -1% | -67% | i | 9.2µM* | -5% | -3%
CCOc1ccc(-n2c(SCC(=O)NCC3CCCO3)nc3c([nH]c4ccccc43)c2=O)cc1 (stereo not given) | · | · | i | i | · | ·
O=C1CCCC2=C1C1(CCOCC1)N=C(Nc1nc3ccccc3o1)N2 | · | · | i | i | · | ·
CCc1c(C)sc(NC(=O)c2cc(-c3cc(OC)ccc3OC)on2)c1C#N | 4% | -1% | i | ? | 7% | 2.6µM*
NC(=O)c1ccccc1NC(=O)/C=C/c1c(Cl)cccc1Cl | ? | ? | i | 4.1µM* | -28% | ?
CCC(=O)Nc1nn(CC(C)C)c2nc3ccc(C)cc3cc12 | -1% | 18µM* | i | i | 1% | ?
CC(NC(=O)c1ccc([N+](=O)[O-])cc1Cl)C1CC2CCC1C2 (stereo not given) | -10% | 3% | i | i | -6% | 7%
COc1cccc(Cn2c(=O)n(CC3CCC(C(=O)N4CCOCC4)CC3)c(=O)c3sccc32)c1 (stereo not given) | · | · | i | i | · | ·
COc1ccccc1N1CCN(c2nc3c(S(=O)(=O)c4ccc(C)c(C)c4)nnn3c3ccc(Cl)cc23)CC1 | · | · | i | i | · | ·
CC(=O)c1ccc(NC(=O)c2ccc(-c3ccc(Cl)cc3)o2)cc1 | · | · | ? | i | · | ·
